Data on 29 molecules can be found in ChEMBL document CHEMBL4513141, “CO-ADD screening of NIH (USA) - Clinical Collection” (2021).

For one assay, the system named is Klebsiella pneumoniae. The settings on record: Concentration 20 uM; ASSAY_TEST Inhibition of Bacterial Growth; detection method Absorption (OD600); MEDIA CAMHB; plate type 384well; NBS; CORNING #3640; time 18 hr.
The test system of another assay is Candida albicans. The following applies: 20 µM.
A further assay concerns Cryptococcus neoformans. The following applies: Concentration 20 uM; ASSAY_TEST Inhibition of Fungal Growth; detection method Resazurin; Absorption (OD600-OD570); plate type 384well; NBS; CORNING #3640.

Results with a measured potency or affinity are listed apart.

Consider `CN(C)c1nc(N(C)C)nc(N(C)C)n1` [ALTRETAMINE], for which the Inhibition was 4.59% in the assay on Klebsiella pneumoniae, 4.65% in the assay on Candida albicans and -7.07% in the assay with Cryptococcus neoformans.

Consider `CC1(C)O[C@@H]2C[C@H]3[C@@H]4C[C@H](F)C5=CC(=O)C=C[C@]5(C)[C@H]4[C@@H](O)C[C@]3(C)[C@]2(C(=O)CO)O1` [FLUNISOLIDE], for which the Inhibition in the assay on Klebsiella pneumoniae is 10.74%; with Candida albicans, 7.13%; with Cryptococcus neoformans, -6.19%.

As for `C[C@H](N[C@@H](CCc1ccccc1)C(=O)O)C(=O)N1CCC[C@H]1C(=O)O` [ENALAPRILAT ANHYDROUS], the Inhibition stood at 8.45% in the assay on Klebsiella pneumoniae, 2.99% in the assay with Candida albicans and 1.01% in the assay with Cryptococcus neoformans.

Consider `COc1cc2nc(N3CCN(C(=O)C4CCCO4)CC3)nc(N)c2cc1OC` (centres undefined) [TERAZOSIN], for which the Inhibition was 3.6% with Klebsiella pneumoniae, 3.05% in the assay with Candida albicans and 0.02% with Cryptococcus neoformans.

On to `NC(=O)N1c2ccccc2CC(=O)c2ccccc21` [OXCARBAZEPINE], for which the Inhibition was 3.69% in the assay with Klebsiella pneumoniae, 2.7% in the assay with Candida albicans and -4.73% with Cryptococcus neoformans.

For `CC(C)Oc1ccc2c(=O)c(-c3ccccc3)coc2c1` [IPRIFLAVONE], the values for the Inhibition in the assay with Klebsiella pneumoniae, in the assay on Candida albicans and in the assay with Cryptococcus neoformans were 12.22%, 3.92% and 2.68%, respectively.

Regarding `CC(C)C[C@H](NC(=O)[C@@H](O)[C@H](N)Cc1ccccc1)C(=O)O` [UBENIMEX], the values for the Inhibition in the assay on Klebsiella pneumoniae, in the assay with Candida albicans and in the assay with Cryptococcus neoformans were 12.45%, 0.73% and -0.18%, respectively.

As for `CCN(CC)CCNC(=O)c1cc(Cl)c(N)cc1OC.Cl`, the figures for the Inhibition in the assay with Klebsiella pneumoniae, with Candida albicans and in the assay on Cryptococcus neoformans were 10.19%, 3.69% and -1.39%, respectively.

Regarding `c1ccc2[nH]c(-c3cscn3)nc2c1` [THIABENDAZOLE], the Inhibition with Klebsiella pneumoniae was 17.05%; with Candida albicans, 1.43%; in the assay on Cryptococcus neoformans it was -4.52%.

Consider `Cc1ccc(N(CC2=NCCN2)c2cccc(O)c2)cc1` [PHENTOLAMINE], for which the Inhibition is 6.34% with Klebsiella pneumoniae, 2.06% with Candida albicans and -2.31% with Cryptococcus neoformans.

Turning to `CCCNCC(O)COc1ccccc1C(=O)CCc1ccccc1` (centres undefined) [PROPAFENONE], the Inhibition with Klebsiella pneumoniae was 6.97%; with Candida albicans it was 0.01%; with Cryptococcus neoformans it was -5.76%.

Turning to `Cc1cnc(NC(=O)C2=C(O)c3ccccc3S(=O)(=O)N2C)s1` [MELOXICAM], the Inhibition is 2.2% in the assay on Klebsiella pneumoniae, 9.71% with Candida albicans and -3.68% in the assay with Cryptococcus neoformans.

For `C#C[C@]1(O)CC[C@H]2[C@@H]3CCC4=Cc5oncc5C[C@]4(C)[C@H]3CC[C@@]21C` [DANAZOL], the Inhibition with Klebsiella pneumoniae was determined as 2.6%; in the assay on Candida albicans, 6.36%; in the assay on Cryptococcus neoformans it was 0.96%.

Turning to `COc1cc(C)nc(-n2nc(C)cc2OC)n1` [EPIRIZOLE], the Inhibition is 10.39% in the assay with Klebsiella pneumoniae, -0.63% in the assay on Candida albicans and 1.6% in the assay with Cryptococcus neoformans.

Regarding `CNCCCN1c2ccccc2CCc2ccccc21.Cl` [DESIPRAMINE HYDROCHLORIDE], the figures for the Inhibition in the assay with Klebsiella pneumoniae and in the assay with Candida albicans were 6.09% and 2.92%, respectively.

For `Nc1nc2c(ncn2COC(CO)CO)c(=O)[nH]1` [GANCICLOVIR], the Inhibition in the assay on Klebsiella pneumoniae was 11.05%; with Candida albicans it was 0%; in the assay on Cryptococcus neoformans, -0.42%.

As to `Oc1ccc(/C=C/c2cc(O)cc(O)c2)cc1` [RESVERATROL], the Inhibition was 12.99% in the assay with Klebsiella pneumoniae, 2.92% with Candida albicans and -4.32% in the assay with Cryptococcus neoformans.

In the case of `C=C[C@H]1CN2CC[C@H]1C[C@@H]2[C@@H](O)c1ccnc2ccc(OC)cc12` [QUINIDINE], the Inhibition in the assay with Klebsiella pneumoniae was 12.62%; in the assay with Candida albicans, -0.46%.

With `CC(Oc1c(Cl)cccc1Cl)C1=NCCN1.Cl` (centres undefined) [LOFEXIDINE HYDROCHLORIDE], the Inhibition is 6.35% with Klebsiella pneumoniae, 2.12% with Candida albicans and -0.75% with Cryptococcus neoformans.

In the case of `CN(C)C(=O)Oc1ccc[n+](C)c1.[Br-]` [PYRIDOSTIGMINE BROMIDE], the Inhibition is 3.02% with Klebsiella pneumoniae, 1.97% with Candida albicans and -8.97% with Cryptococcus neoformans.

For `CN1CCN(C2=Nc3ccccc3Oc3ccc(Cl)cc32)CC1.O=C(O)CCC(=O)O` [LOXAPINE SUCCINATE], the Inhibition in the assay on Klebsiella pneumoniae is 7.32%; in the assay on Candida albicans it was 2.62%; with Cryptococcus neoformans, -0.59%.

For `Cc1ccc(C)c(OCCCC(C)(C)C(=O)O)c1` [GEMFIBROZIL], the Inhibition is 7.25% in the assay with Klebsiella pneumoniae, 8.15% in the assay with Candida albicans and -1.55% in the assay on Cryptococcus neoformans.

In the case of `CC(c1cc2ccccc2s1)N(O)C(N)=O` (centres undefined) [ZILEUTON], the Inhibition in the assay on Klebsiella pneumoniae was 4.07%; in the assay with Candida albicans, 5.22%; with Cryptococcus neoformans, 2.66%.

Regarding `CN(C)CC[C@@H](c1ccc(Br)cc1)c1ccccn1.O=C(O)/C=C\C(=O)O` [DEXBROMPHENIRAMINE MALEATE], the values for the Inhibition in the assay with Klebsiella pneumoniae, in the assay on Candida albicans and in the assay with Cryptococcus neoformans were -0.14%, 1.43% and -3.8%, respectively.

For `COc1ccnc(C[S+]([O-])c2nc3cc(OC(F)F)ccc3[n-]2)c1OC.O.[Na+]` (centres undefined) [PANTOPRAZOLE SODIUM], the Inhibition with Klebsiella pneumoniae was 5.85%; in the assay with Candida albicans it was 19.6%; in the assay with Cryptococcus neoformans it was -26.37%.

For `Cl.O.O=C(c1ccc(F)cc1)C1CCN(CCn2c(=S)[nH]c3ccccc3c2=O)CC1`, the Inhibition with Klebsiella pneumoniae came to 11.14%; in the assay with Candida albicans, 3.36%; in the assay with Cryptococcus neoformans, 0.24%.

`CN1C(C(=O)Nc2ccccn2)=C(O)c2ccccc2S1(=O)=O.O`: the Inhibition in the assay on Klebsiella pneumoniae was 9.7%; in the assay on Candida albicans, 7.55%; in the assay with Cryptococcus neoformans it was -5.24%.

On to `Cl.O[C@@H](c1cc(C(F)(F)F)nc2c(C(F)(F)F)cccc12)[C@H]1CCCCN1`, for which the Inhibition turned out to be 14.04% with Klebsiella pneumoniae and 5.35% in the assay with Candida albicans.

As to `CN[C@@H]1[C@H](O)[C@H](NC)[C@H]2O[C@@]3(O)C(=O)C[C@@H](C)O[C@H]3O[C@@H]2[C@H]1O.Cl.Cl.Cl.O.O.O`, the Inhibition is 37.26% in the assay with Klebsiella pneumoniae, 2.22% with Candida albicans and -1.83% in the assay on Cryptococcus neoformans.

The Inhibition is the relative decrease from the control value, in per cent.
